The source of these data is PubChem BioAssay AID1578 (Sanford-Burnham Center for Chemical Genomics, 2009).

Out of some 290,000 compounds screened, about 3,000 (1%) were called active. This is one part of a sample in which actives are shown more often than they occur. Unmarked numbers belong to inactive results. No stated cut-off is given here; in the data, active means inhibition mostly above about 36% (no sharp cut-off); inactive means mostly below about 34%.

The nature of the test: NOD1 signaling inhibitors, primary screen, cell-based, luminescence, uHTS (AID 1578).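 Further: HEK-293T reporter cells stimulated with the NOD1 agonist gamma-tri-DAP.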 The conditions noted are these: NOD1-driven NF-kB luciferase reporter cells, at 4 µM, stronger effect = higher value. A general note: In a reporter assay the amount or activity of a reporter protein is the signal.
On to `Cc1cc(CNC(=O)c2cccc([N+](=O)[O-])c2C)c2ccccc2n1`, for which the inhibition (usually the change of the read-out against control, counted positive when it falls) is 2.7%.
For `CCOC(=O)/C(=N\Nc1ccccc1)S(=O)(=O)c1ccccc1` the value was 0.6%; for `CCOC(=O)/C=C/C(=O)Nc1ccc(Oc2ccccc2)cc1`, 6.8%.
In the case of `Fc1ccc(NC(=S)Nc2cccnc2)c(F)c1F`, the inhibition is -19.1%.
For `C/C(N)=C(/C#N)C(=O)COC(=O)c1cccc(O)c1` the value was -29.6%; for `Cc1ccc(C(C#N)c2ccc3c(C(F)(F)F)cc(C(F)(F)F)nc3n2)cc1` (stereo not given), 30%.
For `CC(C)Cc1ccc(CN2CCC(n3nccc3NC(=O)C3CCCC3)CC2)cc1` the value was -7.7%; for `C=CCn1c2ccccc2c2nnc(SCCCn3c(=O)[nH]c4ccccc43)nc21`, 60.9% (active).
For `C/C(=N\NC(=O)C1CC1)c1ccc(C(C)(C)C)cc1` the value was -39.6%.
Regarding `O=C(COc1ccccc1Cl)NCCCNC(=O)c1cnccn1`, the inhibition was 27.3%.
For `NC(=O)c1c(NC(NC(=O)c2ccco2)(C(F)(F)F)C(F)(F)F)sc2c1CCCC2` the value was -24.2%; for `CN(C)c1ccc(C2CC(=O)C=C(Nc3ccccc3N)C2)cc1` (stereo not given), -11.3%.
For `COc1ccc(NC(C)=O)cc1S(=O)(=O)NC(Cc1ccccc1)C(=O)O` (stereo not given) the value was -2.4%; for `O=C(c1ccc(Br)cc1)C(CN1CCOCC1)c1ccccc1` (stereo not given), 5.4%; for `COc1ccccc1C(=O)NNC(=O)C1CCCO1` (stereo not given), -10.6%.
For `COc1ccc(CCn2ccc(O)c(Cc3c(F)cccc3Cl)c2=O)cc1OC` the value was 55.5% (active).
Turning to `O=C(Nc1ccc(OC(F)F)c(Cl)c1)Nc1ccc2c(c1)OCO2`, the inhibition was -34.5%.
For `O=[N+]([O-])c1ccc(-c2ccc(/C=N/Nc3nc(N4CCCCC4)nc(N4CCCCC4)n3)o2)cc1` the value was 7.6%; for `CCOc1cc2c(cc1OC)C(c1cccc([N+](=O)[O-])c1)NCC2` (stereo not given), -31.3%; for `CC1(C)C(C=C(Cl)Cl)C1C(=O)N/N=C/c1ccccc1F` (stereo not given), 80.1% (active).
For `CC(C(=O)NCc1ccccc1)N1C(=O)C2CC=C(Cl)CC2C1=O` (stereo not given) the value was 13.9%.
For `CCc1cccc2c(C(=O)COC(=O)C3=NNC(=O)CC3)c[nH]c12` the value was -12.4%; for `O=C1NC(=S)S/C1=C\c1ccc(SCc2ccccc2)o1`, 91.8% (active); for `COc1ccc(OCc2cccc(C(=O)O)c2)cc1`, 102% (active).
Take `Cc1[nH]n(-c2ccccc2)c(=O)c1/C=N/NC(=O)c1ccccc1F`: the inhibition was -9.2%.
For `CCCC(O)(CCC)C(=O)NN(C(=O)CCl)c1ccccc1` the value was -30.8%; for `O=C(NCc1ccccc1)C1CCC1`, -29%.
On to `O=C(Cc1ccccc1)NNC(=O)Nc1ccccc1`, for which the inhibition was -23.5%.
For `CCOC(=O)Cc1c(C)nc2c(-c3ccccc3)c[nH]n2c1=O` the value was -6.6%.
For `Cc1cccc(NS(=O)(=O)c2cc(NC(=O)CC(=O)c3ccc([N+](=O)[O-])cc3)ccc2C)c1` the value was 41.5%; for `CCOC(=O)c1cnn(-c2ccccc2)c1-n1cccc1C(=O)C(=O)N(C)C`, -12.4%; for `O=C(COC(=O)c1ccccc1Br)NCc1ccccc1`, -32%.
For `COc1ccc(NC(=S)N2CCC(NC(=O)c3ccc(F)cc3)CC2)cc1` the value was -29%.
On to `CC(NC(=O)/C(=C\c1ccco1)NC(=O)c1ccco1)C(=O)O` (stereo not given), for which the inhibition was -6.1%.
Turning to `O=C(O)CCCC(=O)Nc1ccc(N=Nc2ccccc2)cc1`, the inhibition was -13.6%.
For `CC(=O)c1cccc(NC(=O)CNC(=O)Cc2ccccc2)c1` the value was 19.8%; for `COc1ccc(C(=O)NCc2nnc(SCC(=O)NCCc3ccccc3)o2)cc1`, -16.6%; for `COc1ccccc1C(=O)CSc1n[nH]c(N)n1`, 65.9% (active).
With `COC1c2ccccc2C(=O)N1CCc1ccc(Cl)cc1` (stereo not given), the inhibition was -31.1%.
For `CCCN1C(=O)/C(=C/c2nc3ccccc3c(=O)[nH]2)c2ccccc21` the value was -6.3%; for `O=C(N[C@@H]1CCC(=O)N(CC[C@H](Oc2ccccc2)c2ccccc2)CC1)OCc1ccccc1`, 53.8%; for `Cc1ccc(N(CCC#N)C(=O)CCl)cc1C`, 97.7% (active).
For `COc1ccc(S(=O)(=O)n2c([N+](=O)[O-])cnc2C)cc1OC` the value was -2.3%; for `O=C(COC(=O)c1ccc[nH]c1=O)NCCc1ccc(Cl)cc1Cl`, -4.3%.
For `COc1cc(OC)c(OC)cc1/C=C/c1cc(C(F)(F)F)[nH]c(=O)n1` the value was -1%; for `Cc1cc(C)n(C(=O)CCCCCCCC(=O)n2nc(C)cc2C)n1`, -26.9%.
On to `Nc1c(-c2ccccc2)c(CSc2nc3ccccc3[nH]2)nn1-c1ccc(Cl)cc1`, for which the inhibition is 70.5%.
For `C(=N\Nc1nc2ccccc2[nH]1)/c1ccc2c(c1)OCCO2` the value was -1.4%; for `O=C(C1=NNCC1c1ccccc1)C1OC1c1ccccc1` (stereo not given), 15.8%.
For `NC(=O)NC(=O)CSc1ccccc1` the value was -37.5%; for `COC(=O)c1sc(SC)c(S(=O)(=O)C(C)C)c1N/N=C(\C#N)S(=O)(=O)c1ccccn1`, -7.4%.
For `O=C(NC(=S)Nc1cccc2[nH]ncc12)c1ccccc1` the value was 68.4% (active); for `Cc1ccc(Cn2nnc3c(=O)n(Cc4cc(C)ccc4C)cnc32)cc1`, -9.7%.
For `O=C(N/N=C(/CC(=O)c1cccs1)C(F)(F)F)c1ccc(O)cc1`, the inhibition was -19.9%.
For the compound `COc1cc2c(cc1OC)C(c1ccccc1)N(C(=O)c1ccco1)CC2` (stereo not given), the inhibition was 3.6%.
Take `Cc1nn(C(=O)c2ccco2)c(C)c1Sc1ccc([N+](=O)[O-])cc1`: the inhibition is -7.1%.
For `CCOC(=O)Cc1cnc(NC(=O)Cn2nnc(-c3ccc(OCC)cc3)n2)s1` the value was 0.4%.
For `CN(CCC#N)C(=O)COC(=O)c1ccccc1C(=O)c1ccc(Cl)c([N+](=O)[O-])c1` the value was 55.1% (active); for `N#CC1=C(S)N(c2ccc(F)cc2)C(c2ccco2)NC1=O` (stereo not given), -47.2%.
For the compound `O=C1N(c2ccccc2)C[C@@H]2C[C@@H](c3cc4ccccc4o3)N3CCC[C@@]123`, the inhibition was 98% (active).
